Source: the supplement of paper PMC6555819

Tests used:
Assay in all cases: PBM binding z-score (relative to random genomic background probes); higher = stronger binding; sequences stand for … in GC…GCGATTGACAGCGTAGAATGAAGG
[1] = test system: PPARg:RXRa DBDmut IVT, anti-RXR (DBD mutation: RXRa K156A/R161A, NR concentration 270 nM, RXRa partner concentration 90 nM)
How it was run: (§1)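 Binding z-scores were set against random background probes. The data came from custom Agilent 4×180K protein-binding microarrays carrying double-stranded probes with 34-nt variable regions, incubated 1 h with ligand-free nuclear receptor dimers. Partner-specific antibodies detected binding, and scanned fluorescence was regression-normalized.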

[2] = test system: PPARg:RXRa IVT, anti-PPARg (NR concentration 270 nM, RXRa partner concentration 90 nM)
How it was run: as §1

[3] = test system: PPARg DBDmut:RXRa IVT, anti-PPARg (DBD mutation: PPARg1 K132A/R137A, NR concentration 270 nM, RXRa partner concentration 90 nM)
How it was run: as §1

[4] = test system: PPARg DBDmut IVT, anti-PPARg (DBD mutation: PPARg1 K132A/R137A, NR concentration 270 nM)
How it was run: as §1

[5] = test system: PPARg homodimer (NR concentration 180 nM)
How it was run: as §1

[6] = test system: PXR:RXRa (NR concentration 270 nM, RXRa partner concentration 90 nM)
How it was run: as §1

[7] = test system: PXR homodimer (NR concentration 270 nM)
How it was run: as §1

[8] = test system: RARa:RXR (NR concentration 270 nM, RXRa partner concentration 90 nM)
How it was run: as §1

[9] = test system: RARa homodimer (NR concentration 270 nM)
How it was run: as §1

[10] = test system: RARb:RXRa (NR concentration 270 nM, RXRa partner concentration 90 nM)
How it was run: as §1

Sequence	PBM binding z-score [1]	PBM binding z-score [2]	PBM binding z-score [3]	PBM binding z-score [4]	PBM binding z-score [5]	PBM binding z-score [6]	PBM binding z-score [7]	PBM binding z-score [8]	PBM binding z-score [9]	PBM binding z-score [10]
TGAATGCGGTTAAAGATCAGGGAACGTGGCGTCG	-0.715	0.725	0.416	0.69	0.0368	-0.493	-0.492	-0.11	-0.405	0.315
ATCTCTAGGTAAACATAGTTCAGTGAATGCAAAT	2.31	2.59	0.983	1.45	1.28	1.35	0.955	0.73	1.3	1.01
ACTCGGAGGACAAAGGTCAGAGCTACGCCAGTGA	0.692	3.72	0.709	0.127	3.04	3.91	0.0188	5.19	2.21	4.44
TCTGCTAGATCAGTTGGTCAGCTAACGAGCTGCC	0.357	-0.283	-0.43	-0.675	-2.6	-0.872	-1.07	-0.915	-1.97	-0.199
ATCTCTAGGTAAAGATAGTGCAGTGAATGCAAAT	1.33	1.62	0.773	0.751	-0.52	-0.0642	-0.041	0.189	0.661	-0.164
ATACAAAGGTGATCGTGAGGTCGTTGATACTAAC	1.15	2.15	1.05	0.894	1.53	4.07	1.38	3	1.26	2.54
TCTTGTAGATCAACAGGAGGTTAAGCAAGATCGA	1.61	0.884	0.4	0.795	-0.0893	0.934	0.136	1.22	-0.27	0.659
TATACAGGGTCAAAGGCCTGAGTACGAATGTCGA	2.08	4.32	3.81	3.06	4.01	3.86	0.321	5.15	1.29	4.2
GCTGCTAGGTCAACTGATGGTCAGGTAAAGCTCG	4.69	4.23	-0.376	-0.724	2.17	1.83	-0.677	3.15	0.327	4.45
CGAACTAGGTCATTGACAGGACAGTGTATAGTAA	7.92	8.25	2.44	1.65	2.13	1.67	0.281	2.47	0.571	3.63
TCGAGTAGGTTAGTCGGCGCATTCAGCCAACATA	1.73	0.854	-1.61	-1.56	-0.687	-0.463	-0.787	-0.68	-0.479	-0.141
TCTAATAGTTGATTAGGGCAACCGAAACAGCGGA	1.74	1.56	0.711	0.3	0.347	0.323	-0.117	0.766	-0.402	0.915
TGTCAAAGTTCAAAGGTAACGTAAGTATCCACAC	0.64	4.66	1.24	1.15	2.16	5.77	3.43	6.45	0.967	5.11
AGTCAAAGTTCACTAGGTAACGTATGATTCAGCT	2.65	4.66	1.13	1.39	2.15	3.83	2.69	2.93	1.04	4.76
ATTGAAAGGTCGAGGTGAGTATAGAGAAAGGGAA	0.763	2.77	1.27	1.65	2.49	2.7	0.738	3.64	1.83	4.28
CCTACTCGGCCATTCAGAGGTCATTGATCATATG	2.23	1.88	0.471	0.672	2.68	4.91	3.38	4.55	1.67	3.27
CGAACTAGGTCAAGGACAGTGAGTCTCCGCACGC	8.24	8.49	4.66	1.15	1.2	0.826	-0.0553	1.87	-0.462	3.83
GCTTACGGGGCAAAGGTTATAGCATGAATAGAAT	3.33	4.27	0.825	1.35	2.67	2.99	0.0717	4.63	0.155	2.32
CCTACTGGGGCATTCAGAGGTCATTGATCATATG	4.5	5.15	0.018	0.266	2.6	5.08	2.1	4.67	0.372	3.45
CCGACTGGGGCATAAGGTTACCATTAGCCAGCCC	3.03	3.04	-1.02	-1.9	0.694	0.105	-0.286	1.35	-0.407	1.61
AGAACGAGGGCACGCTGAGTGGATAGCAGAGTAG	4.13	3.9	0.715	0.00545	0.149	0.143	-0.338	0.776	-0.364	2.42
TCATATAGGTAATCCAGGTGAAAGTCGGCATCTA	4.8	4.82	1.66	1.21	1.69	0.657	0.114	1.28	0.866	0.724
CGGACTGGGGCAGAAAGGTTACCATACCATCCGG	3.24	4.12	-0.341	-0.159	1.44	1.41	0.0628	1.82	0.413	2.12
